HGIII-sPLA2 inh – human group III sPLA2 inhibitors, primary screen, biochemical, QFRET, BODIPY PC-A2 liposome substrate; Group 3 secretory phospholipase A2 (Homo sapiens), Q9NZ20; QFRET BODIPY PC-A2 liposome hydrolysis, fluorescence; inhibition, % at 12.2 µM; 370,000 tested, 0.56% active;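 active = inhibition above mean plus 3 SD of compounds lying within the high and low control bounds, cut at about 19% in these data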;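 note: 0% = median of test compound wells and 100% = no enzyme DMSO wells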
Target sequence (Q9NZ20 whole entry, looked up): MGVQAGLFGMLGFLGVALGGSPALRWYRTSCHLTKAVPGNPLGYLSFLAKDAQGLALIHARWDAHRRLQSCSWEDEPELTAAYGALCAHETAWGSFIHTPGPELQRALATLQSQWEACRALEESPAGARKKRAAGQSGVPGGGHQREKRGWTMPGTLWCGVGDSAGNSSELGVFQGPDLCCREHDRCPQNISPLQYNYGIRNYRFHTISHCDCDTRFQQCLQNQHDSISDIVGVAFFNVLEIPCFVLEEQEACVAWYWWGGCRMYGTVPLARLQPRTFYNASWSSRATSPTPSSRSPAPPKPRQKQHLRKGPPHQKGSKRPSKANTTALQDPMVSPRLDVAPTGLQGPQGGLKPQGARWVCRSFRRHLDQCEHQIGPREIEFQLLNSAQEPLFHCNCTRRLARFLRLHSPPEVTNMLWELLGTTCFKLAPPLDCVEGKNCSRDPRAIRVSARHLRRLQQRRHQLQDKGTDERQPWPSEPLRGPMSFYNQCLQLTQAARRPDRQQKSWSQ
MsrA inhibitor – bovine MsrA enzyme inhibitors, primary screen, biochemical, absorbance, HTS | inhibition, % at 15.5 µM | 360,000 tested, 0.75% active | AID 651718, 2012 | purified bovine MsrA, absorbance read-out | Methionine sulfoxide reductase A (Bos taurus);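 note: 0% = vehicle wells with enzyme and 100% = reference inhibitor wells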
rCAG RNA binder – binders of r(CAG) RNA repeats, primary screen, biochemical, fluorescence; r(CAG) RNA repeat, TO-PRO-1 dye displacement fluorescence; inhibition, % at 3 µM; 370,000 tested, 1.3% active; AID 651821, 2012;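 active = inhibition above the plate cutoff, the mean of all test compounds on that plate plus 3 SD, cut at about 35% in these data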;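 note: 0% = DMSO alone and 100% = 100 µM mitoxantrone as full dye displacement; higher means more dye released from RNA so lower well fluorescence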
MsrA act – bovine MsrA enzyme activators, primary screen, biochemical, absorbance, HTS; Methionine sulfoxide reductase A (Bos taurus); purified bovine MsrA, absorbance read-out; activation, % at 10.6 µM; 360,000 tested, 0.3% active; AID 602163, 2012; in the data active = activation above about 7.5%;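 note: 0% = vehicle and 100% = reference activator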
MsrA act confirm – bovine MsrA activators, retest, confirmation, biochemical, absorbance, HTS; shares compounds with MsrA act; purified bovine MsrA, absorbance read-out; activation, % at 10.6 µM; 1,000 tested, 12% active; in the data active = activation above about 4%;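 note: enzyme coupled to thioredoxin and thioredoxin reductase with NADPH; 0% = vehicle wells and 100% = reference activator wells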
MsrA conf – bovine MsrA inhibitors, retest, confirmation, biochemical, absorbance, HTS; inhibition, % at 15.5 µM; 2,300 tested, 41% active; shares compounds with MsrA inhibitor; purified bovine MsrA, absorbance read-out;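 note: coupled to thioredoxin reductase with NADPH and selenocystamine and DMSO as substrate; 0% = vehicle only and 100% = full effect of reference inhibitor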
rCAG bind conf – small molecules binding CAG repeat RNA – biochemical, fluorescence, confirmation; shares compounds with rCAG RNA binder; r(CAG) RNA repeat, TO-PRO-1 dye displacement fluorescence; 4,300 tested, 70% active; AID 652065, 2013; inhibition, % at 3 µM;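 active = inhibition above a per-plate cutoff, the mean inhibition of sample wells plus 3 SD, cut at about 35% in these data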;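 note: loss of TO-PRO-1 fluorescence as compound displaces dye from 1x1 AA loop RNA; 0% = DMSO only wells and 100% = 100 µM mitoxantrone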
dCAG dye counter – displacement of TO-PRO-1 from CAG DNA duplex, counter-screen for rCAG RNA repeat binder project, biochemical, fluorescence, TO-PRO-1 dye, d(CAG) DNA oligo | 4,300 tested, 94% active | shares compounds with rCAG RNA binder | inhibition, % at 3 µM | d(CAG) DNA oligo TO-PRO-1 dye displacement;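 active = inhibition above its plate's cutoff, the mean test-well inhibition plus 3 SD, cut at about 4.8% in these data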;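 note: 0% = DNA dye mix with DMSO and 100% = 100 µM mitoxantrone; hits displace the dye from DNA and so lower well fluorescence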
The depositor's hits bear a star; · = no result shown. Hits are enriched below; roughly 2.8% of the tested compounds scored in any of these assays. Cut-off read from the data, not from the text of the source, unless noted: active = inhibition above about 4.5%; inactive = the rest.

SMILES	HGIII-sPLA2 inh	MsrA inhibitor	rCAG RNA binder	MsrA act	MsrA act confirm	MsrA conf	others
C=C1CCN(c2ccc(C(=O)NCc3ccc(C)cc3)cc2[N+](=O)[O-])CC1	1	0	-5	-2	·	·
CC1OC2CC(=O)OC2C2=C1C(=O)c1c(O)cccc1C2=O (configuration not stated)	7	8.5*	4	17*	11*	6.8*
O=C(OCc1nnc(-c2ccccc2)o1)c1ccc([N+](=O)[O-])s1	6	9.3*	4	18*	24*	7.2*
COc1cc(/C=N/NC(=O)c2cc[n+]([O-])cc2)cc(OC)c1OC	0	2	-3	-2	·	·
CC1(C(=O)Nc2ccc3c(c2)OCO3)CCN1C(=O)Cc1ccc(-c2ccccc2)cc1 (configuration not stated)	-2	-1	2	-1	·	·
Cc1ccc(/C=N/Nc2ccc(C(=O)O)cc2)o1	-2	4	-1	-18	·	·
C[n+]1c(-c2ccccc2)cc2c(=Cc3ccc([N+](=O)[O-])cc3)c3ccccc3n21	16	11*	11	20*	17*	0
COC(=O)c1sccc1NC(=O)CSc1ccccc1NS(=O)(=O)c1ccccc1Cl	-56	1	36*	8.3*	-5	·	rCAG bind conf=62*;dCAG dye counter=20*
Cc1ccc(S(=O)(=O)N(CC(=O)Nc2ccccc2C(=O)O)c2ccccc2)cc1	-13	2	41*	7.8*	-3	·	rCAG bind conf=34;dCAG dye counter=8.4*
O=S(=O)(Nc1cc(Sc2ncn[nH]2)c(O)c2ccccc12)c1ccccc1	-13	63*	22	14*	1	0
COc1ccc(CNC(=O)C/C(C)=N/NC(=O)c2ccc(OC)cc2OC)cc1	0	0	-1	-9	·	·
O=[N+]([O-])c1ccc(-[n+]2nc(-c3ccccc3)nn2-c2ccccc2)cc1	-7	26*	-3	7.8*	4.8*	25*
C=CCOC(=O)C1=C(C)NC(=O)NC1/C=C/c1ccccc1 (configuration not stated)	-5	0	0	0	·	·
COC(=O)c1c(NC(=O)C(=O)NCCCN2CCOCC2)sc2c1CCCC2	-2	0	-1	-4	·	·
Cc1c(N2C(=O)/C(=C3/C(=O)N(C)c4ccccc43)SC2=S)c(=O)n(-c2ccccc2)n1C	3	-1	1	-8	·	·
CCC(Oc1ccccc1)C(=O)Nc1ccc(S(=O)(=O)Nc2ncccn2)cc1 (configuration not stated)	-6	-1	6	-2	·	·
Cc1ccc(NS(=O)(=O)c2ccc3c(c2)C(=O)c2ccccc2C3=O)c(C)c1	-9	10*	6	12*	5.8*	32*
COc1ccc(-n2c(C)nc3c(cnn3-c3ccc(Cl)cc3)c2=O)cc1	-2	-1	-7	-3	·	·
CCOC(=O)C1=C(CSc2nc3c(cc2C#N)CN(C)CC3)OC(N)=C(C#N)C1c1ccc(Cl)cc1 (configuration not stated)	-24	0	35*	9.6*	-2	·	rCAG bind conf=19;dCAG dye counter=11*
COc1ccccc1OCC(=O)N/N=C/C=C/c1ccc([N+](=O)[O-])o1	-15	1	36*	10*	2	·	rCAG bind conf=34;dCAG dye counter=17*

Assay outcomes: PubChem, The Scripps Research Institute Molecular Screening Center
